Reference: the supplement of paper PMC3334620
The full ranking holds about 33,000 sequences; the median of “E-score (-0.5 to 0.5)” is about -0.043, and the highest 2% start at about 0.37. The sample holds the highest values, similar sequences and a random draw of the others, so the mix is not that of the screen.

These sequences were tested against T1, Upc2 (UniProt Q12151) (assay: PBM E-score (8-mer binding enrichment) (E-score (-0.5 to 0.5)); higher = stronger / more preferred TF binding). Settings: protein concentration: 200 nM; construct: GST-full length.
T1 sequence: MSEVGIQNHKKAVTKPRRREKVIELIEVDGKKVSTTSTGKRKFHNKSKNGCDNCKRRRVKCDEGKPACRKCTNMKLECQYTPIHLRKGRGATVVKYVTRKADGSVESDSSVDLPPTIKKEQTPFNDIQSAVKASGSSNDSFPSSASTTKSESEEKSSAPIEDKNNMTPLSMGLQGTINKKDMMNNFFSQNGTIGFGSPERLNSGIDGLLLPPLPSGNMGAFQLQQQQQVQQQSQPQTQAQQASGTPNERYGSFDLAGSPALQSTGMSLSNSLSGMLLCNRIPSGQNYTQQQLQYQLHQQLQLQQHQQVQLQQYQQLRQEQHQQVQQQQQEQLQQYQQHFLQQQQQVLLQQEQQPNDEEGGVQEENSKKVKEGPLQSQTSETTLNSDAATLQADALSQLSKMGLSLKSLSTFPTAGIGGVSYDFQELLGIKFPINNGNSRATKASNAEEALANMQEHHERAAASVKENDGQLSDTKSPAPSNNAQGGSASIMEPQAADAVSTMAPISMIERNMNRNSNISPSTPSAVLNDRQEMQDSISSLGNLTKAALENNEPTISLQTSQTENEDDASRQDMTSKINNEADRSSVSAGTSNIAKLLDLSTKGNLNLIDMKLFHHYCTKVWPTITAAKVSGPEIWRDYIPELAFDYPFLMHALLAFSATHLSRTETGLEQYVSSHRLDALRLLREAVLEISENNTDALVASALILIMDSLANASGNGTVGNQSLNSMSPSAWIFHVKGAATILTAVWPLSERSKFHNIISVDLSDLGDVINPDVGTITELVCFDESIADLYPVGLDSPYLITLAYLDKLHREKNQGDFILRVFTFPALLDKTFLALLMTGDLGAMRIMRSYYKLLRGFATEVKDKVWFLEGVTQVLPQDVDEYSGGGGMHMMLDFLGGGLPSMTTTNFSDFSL
Description: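 Universal 'all 10-mer' protein binding microarrays (Agilent AMADID 015681) probed with GST-tagged S. cerevisiae TFs (full-length or DBD) made by in vitro transcription/translation (PURExpress), about 100-200 nM. Bound TF was detected with fluorescent anti-GST. Each ungapped 8-mer (which stands for itself and its reverse complement) is scored by the PBM enrichment score (E-score), a modified Wilcoxon-Mann-Whitney statistic from -0.5 to +0.5, computed with the Universal PBM Analysis Suite. Scale: above 0.35 generally sequence-specific binding.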

Sequence | PBM E-score
ATGGTACA | -0.173
CTCGTAAA | 0.482
GAACTGGC | -0.158
AGTACACG | 0.198
AATACGAT | 0.395
ACTTCAGC | -0.178
ATCGACAG | -0.0101
CTAAGCTC | -0.201
GAAATTCC | -0.186
AAATACGC | 0.212
TAATCGTA | 0.42
CGTTCCCA | 0.373
CCTACGCA | -0.196
GTCCGAGA | 0.205
ACCGAAAG | 0.108
AGCTCCAT | -0.216
ATAACGAT | 0.144
AAAGATTC | 0.0374
CGTTTATC | 0.425
CGTATAAG | 0.481
CGAAACGA | 0.447
GAACATCA | -0.0243
GGTTACTA | -0.0998
CCGGGGAA | -0.23
CCATACAA | -0.09

Sequence | PBM E-score
CTACGGCA | 0.0153
AAGCTTCG | 0.145
ACTTACGA | 0.382
AGTATGAG | -0.125
AACGATAT | 0.39
ACCAGTGG | -0.247
TGTATAAA | 0.156
GGATCGAC | -0.14
CTGAACGC | 0.121
ATTGTGCC | -0.149
TACGAAAA | 0.411
AACGTCGG | 0.176
AGCGACAT | 0.177
CCGAGTAC | 0.196
ACGAACCA | 0.376
ATGTGAAT | 0.12
GCGTACGC | 0.281
CCGACGCG | 0.16
CTGAACGA | 0.472
AGCGTACA | 0.301
AACGAATC | 0.39
ATGCCAAC | 0.0593
CGCTCGTC | 0.127
CCTTACGA | 0.407
AAGCGACT | 0.243

Sequence | PBM E-score
CCGTTCCC | 0.385
CCGTCCAC | -0.0949
GATACAAA | 0.106
ACTACGAT | 0.16
CGTTCAAG | 0.407
CACGTTTA | 0.363
TAGTAAAA | 0.0664
AACGACGA | 0.454
CCAATCCG | -0.0814
ATTTATAA | 0.0439
CGCATAGA | 0.158
ACGTTTTA | 0.188
ACCCTCGC | 0.0921
AAGCTGGT | -0.0392
AAGCGTAT | 0.33
AAGGTGGC | -0.0337
CGCAGTAG | -0.0605
CGGAAGAG | -0.146
AGGTACGG | 0.354
CTATAAGA | 0.247
AAAGCAGT | -0.125
GTGGACAC | -0.158
GATGGGAC | -0.0558
GCACGAGA | 0.0181
GAAACAAA | 0.0262

Sequence | PBM E-score
AATACGTA | 0.196
TCAGCCAA | -0.177
ATGGGTTA | -0.00164
CACTGAGA | -0.0162
GCAAGCGA | 0.174
ACTACGAC | 0.272
AACGACTT | 0.305
ACGACACC | 0.374
GACGAGTA | 0.104
AGTCTTTC | -0.0324
AGTTTGGC | -0.015
AGGGCTAC | -0.113
GCTGGATA | -0.131
CTCCACCC | -0.189
CTGGGTGC | -0.106
GGATGCTA | -0.0482
CGTATGTC | 0.353
GTTCTCTA | 0.102
CCGTACAA | 0.413
CGCTAGAC | -0.0752
CGCCGTAC | 0.408
ACACCGTA | 0.321
ACCGTACT | 0.214
TTAACGAA | 0.448
AGTACAAA | -0.013

Sequence | PBM E-score
ACACGAGA | 0.244
GTTTACGA | 0.471
CATACGGG | 0.367
CCGTTTCG | 0.255
AACTCCAC | 0.00868
GGCGTTTA | 0.378
TAAACGGA | 0.454
AGGTCGTA | 0.451
ACGAACGA | 0.435
GCATCGTA | 0.429
GGCGGGTA | -0.00895
CGTCGTGA | 0.127
CAATACGC | 0.0949
CTAACGAC | 0.279
GCGAGGCA | 0.195
ACCGAGAT | 0.126
ACGAGAGC | 0.375
CGTTAAAA | 0.364
ACCGAGGT | 0.169
ATACGATG | 0.473
CATATTCA | -0.0449
GCGAACGC | 0.158
ACGAGGGA | 0.364
GATCACGA | -0.00109
ACATTCGT | 0.375

Sequence | PBM E-score
TGTACGAA | 0.479
AAGGTGGA | -0.0852
AACCGTAA | 0.233
AGCGTGGA | -0.0828
ATCCACCC | -0.179
ACACAGCG | 0.104
ATATCTAC | 0.0208
ACTGAACA | 0.0269
CGTATGGA | 0.423
CCGAACGC | 0.0534
ATTAAACC | -0.0396
CCGAGCTA | 0.0202
TAGGCAAA | -0.108
AACGACGT | 0.408
CGTAACCA | 0.223
CTTAACGA | 0.464
ACGATTCA | 0.328
GCTGCAGC | -0.125
AAGGTAAT | 0.0547
CCCATACA | -0.22
AATACGGC | 0.291
CCAGTACA | -0.157
AGCGTTTG | 0.149
AAAACGAT | 0.265
AATAAACT | -0.0754

Sequence | PBM E-score
CATTTCGA | 0.0247
CAATCTTA | 0.065
GCGTTCCA | 0.11
GTGGGTCA | -0.327
CGAATTCA | 0.0713
AGTACCCC | -0.00507
AGGGGTCC | -0.168
GTAAAGCA | 0.223
ATAGTCTG | -0.124
GGTTAAAC | 0.232
CGCGTATA | 0.451
CTCGTACC | 0.481
ACGCACGT | 0.144
AGTACAAC | -0.0045
CACTCGAA | 0.0152
CCGACGGA | -0.0042
CTCGTATC | 0.473
AAAGGCTA | -0.173
GCCTATAC | 0.276
CCGATGGA | 0.109
GCGACGGA | 0.0438
AACTCGTA | 0.455
ACCATCTG | -0.225
